Measurements from PubChem BioAssay AID1159580 (chemical genetic matrix, 2015).
The whole screen tested about 5,500 compounds, of which about 2,000 (36%) were called active. Roughly 18% stayed inconclusive and do not appear here. Cut-off read from the data, not from the text of the source: active = normalized growth mostly below about 0.91 (no sharp cut-off); inconclusive = no clear call, values can overlap the other calls; inactive = mostly above about 0.92. This is one part of the list.

Experiment: chemical genetic growth profiling, strain panel (AID 1159580);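 note: tested at 20 µM; growth read once vehicle control cultures reached saturation at 30 °C; 1 = growth at the plate median or of vehicle wells; lower values mean less growth of the strain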
Conditions: growth OD

Measured: normalized growth

ClC1=C(Cl)C2(Cl)C3C(Cl)C=CC3C1(Cl)C2(Cl)Cl (configuration not stated)
inactive: S. cerevisiae deletion strains, locus YJR075W, strain HOC1, hits give low values 1 | S. cerevisiae deletion strains, locus YKL009W, strain mrt4, hits give low values 0.957 | S. cerevisiae deletion strains, locus YKL068W, hits give low values 1 | S. cerevisiae deletion strains, locus YKL085W, strain MDH1 (second series), hits give low values 0.996 | S. cerevisiae deletion strains, locus YKL085W, strain MDH1, hits give low values 0.996 | S. cerevisiae deletion strains, locus YKL160W, strain elf1, hits give low values 0.993 | S. cerevisiae deletion strains, locus YKL190W, strain CNB1, hits give low values 0.989 | S. cerevisiae deletion strains, locus YKR001C, strain vps1, hits give low values 0.965 | S. cerevisiae deletion strains, locus YKR026C, strain gcn3, hits give low values 1.01 | S. cerevisiae deletion strains, locus YKR091W, strain srl3, hits give low values 1.01 | S. cerevisiae deletion strains, locus YLL001W, strain dnm1, hits give low values 1 | S. cerevisiae deletion strains, locus YLL026W, hits give low values 1.01 | S. cerevisiae deletion strains, locus YLL041C, strain sdh2, hits give low values 1.01 | S. cerevisiae deletion strains, locus YLR027C, strain aat2, hits give low values 0.97 | S. cerevisiae deletion strains, locus YLR039C, strain RIC1, hits give low values 1 | S. cerevisiae deletion strains, locus YLR058C, strain SHM2, hits give low values 0.986 | S. cerevisiae deletion strains, locus YLR102C, strain apc9, hits give low values 0.981 | S. cerevisiae deletion strains, locus YLR113W, strain HOG1, hits give low values 0.938 | S. cerevisiae deletion strains, locus YLR221C, strain rsa3, hits give low values 0.971 | S. cerevisiae deletion strains, locus YLR258W, strain gsy2, hits give low values 0.988 | S. cerevisiae deletion strains, locus YLR262C, strain YPT6 (second series), hits give low values 0.933 | S. cerevisiae deletion strains, locus YLR262C, strain YPT6, hits give low values 1.01 | S. cerevisiae deletion strains, locus YLR268W, strain sec22, hits give low values 0.985 | S. cerevisiae deletion strains, locus YLR320W, strain mms22, hits give low values 0.965 | S. cerevisiae deletion strains, locus YLR330W, strain CHS5, hits give low values 0.998 | S. cerevisiae deletion strains, locus YLR342W, strain FKS1 (second series), hits give low values 0.948 | S. cerevisiae deletion strains, locus YLR342W, strain FKS1, hits give low values 1.01 | S. cerevisiae deletion strains, locus YLR357W, strain rsc2, hits give low values 1 | S. cerevisiae deletion strains, locus YLR370C, strain arc18, hits give low values 0.999 | S. cerevisiae deletion strains, locus YLR371W, strain rom2, hits give low values 0.973 | S. cerevisiae deletion strains, locus YLR384C, strain iki3, hits give low values 1.01 | S. cerevisiae deletion strains, locus YLR418C, strain cdc73, hits give low values 0.977 | S. cerevisiae deletion strains, locus YML016C, strain PPZ1, hits give low values 0.992 | S. cerevisiae deletion strains, locus YML032C, strain rad52, hits give low values 0.968 | S. cerevisiae deletion strains, locus YML120C, strain ndi1, hits give low values 1 | S. cerevisiae deletion strains, locus YML124C, strain tub3, hits give low values 0.978 | S. cerevisiae deletion strains, locus YMR058W, strain fet3, hits give low values 0.998 | S. cerevisiae deletion strains, locus YMR078C, strain ctf18, hits give low values 0.959 | S. cerevisiae deletion strains, locus YMR125W, strain sto1, hits give low values 1.01 | S. cerevisiae deletion strains, locus YMR129W, hits give low values 1.01 | S. cerevisiae deletion strains, locus YMR205C, strain PFK2, hits give low values 0.947 | S. cerevisiae deletion strains, locus YMR223W, strain ubp8, hits give low values 0.95 | S. cerevisiae deletion strains, locus YMR231W, strain pep5, hits give low values 0.987 | S. cerevisiae deletion strains, locus YMR263W, strain SAP30, hits give low values 0.999 | S. cerevisiae deletion strains, locus YMR307W, strain GAS1, hits give low values 1.06 | S. cerevisiae deletion strains, locus YNL067W, strain RPL9B, hits give low values 1 | S. cerevisiae deletion strains, locus YNL071W, strain lat1, hits give low values 1.02 | S. cerevisiae deletion strains, locus YNL128W, strain TEP1, hits give low values 0.987 | S. cerevisiae deletion strains, locus YNL153C, strain GIM3, hits give low values 0.989 | S. cerevisiae deletion strains, locus YNL183C, strain NPR1, hits give low values 0.962 | S. cerevisiae deletion strains, locus YNL209W, strain ssb2, hits give low values 0.997 | S. cerevisiae deletion strains, locus YNL233W, strain BNI4, hits give low values 0.978 | S. cerevisiae deletion strains, locus YNL248C, strain rpa49, hits give low values 0.996 | S. cerevisiae deletion strains, locus YNL250W, strain rad50, hits give low values 0.99 | S. cerevisiae deletion strains, locus YNL271C, strain bni1, hits give low values 0.984 | S. cerevisiae deletion strains, locus YNL298W, strain CLA4, hits give low values 0.977 | S. cerevisiae deletion strains, locus YNL322C, strain KRE1 (second series), hits give low values 0.982 | S. cerevisiae deletion strains, locus YNL322C, strain KRE1, hits give low values 1 | S. cerevisiae deletion strains, locus YNR049C, strain mso1, hits give low values 1 | S. cerevisiae deletion strains, locus YNR052C, strain pop2, hits give low values 0.964 | S. cerevisiae deletion strains, locus YOL006C, strain TOP1, hits give low values 0.97 | S. cerevisiae deletion strains, locus YOL012C, strain htz1 0.908 | S. cerevisiae deletion strains, locus YOL147C, strain pex11, hits give low values 0.989 | S. cerevisiae deletion strains, locus YOR001W, strain rrp6, hits give low values 1.01 | S. cerevisiae deletion strains, locus YOR061W, strain CKA2, hits give low values 0.993 | S. cerevisiae deletion strains, locus YOR069W, strain VPS5, hits give low values 0.982 | S. cerevisiae deletion strains, locus YOR070C, strain gyp1, hits give low values 1.01 | S. cerevisiae deletion strains, locus YOR080W, strain dia2, hits give low values 0.995 | S. cerevisiae deletion strains, locus YOR083W, strain WHI5, hits give low values 0.974 | S. cerevisiae deletion strains, locus YOR106W, strain vam3, hits give low values 0.942 | S. cerevisiae deletion strains, locus YOR136W, strain idh2, hits give low values 0.963 | S. cerevisiae deletion strains, locus YOR144C, strain elg1, hits give low values 0.977 | S. cerevisiae deletion strains, locus YOR184W, strain ser1, hits give low values 0.886 | S. cerevisiae deletion strains, locus YOR231W, strain MKK1, hits give low values 1.02 | S. cerevisiae deletion strains, locus YOR265W, strain rbl2, hits give low values 1.01 | S. cerevisiae deletion strains, locus YOR270C, strain vph1, hits give low values 0.82 | S. cerevisiae deletion strains, locus YOR290C, strain snf2, hits give low values 0.939 | S. cerevisiae deletion strains, locus YOR316C, strain cot1, hits give low values 0.985 | S. cerevisiae deletion strains, locus YPL051W, strain arl3, hits give low values 0.996 | S. cerevisiae deletion strains, locus YPL055C, strain LGE1, hits give low values 1 | S. cerevisiae deletion strains, locus YPL078C, strain atp4, hits give low values 1 | S. cerevisiae deletion strains, locus YPL106C, strain sse1, hits give low values 0.963 | S. cerevisiae deletion strains, locus YPL240C, strain hsp82, hits give low values 0.999 | S. cerevisiae deletion strains, locus YPL241C, strain CIN2, hits give low values 0.993 | S. cerevisiae deletion strains, locus YPL256C, strain CLN2, hits give low values 1.02 | S. cerevisiae deletion strains, locus YPR119W, strain clb2, hits give low values 0.987 | S. cerevisiae deletion strains, locus YPR141C, strain kar3, hits give low values 0.982 | S. cerevisiae deletion strains, locus YPR163C, strain tif3, hits give low values 0.981 | S. cerevisiae deletion strains, locus YPR167C, strain met16, hits give low values 0.976 | S. cerevisiae deletion strains, strain wtn01, hits give low values 0.97 | S. cerevisiae strains, strain wild type, hits give low values 1
active: S. cerevisiae deletion strains, locus YNL307C, strain MCK1, hits give low values 0.885
